We go through 40 molecules from PubChem BioAssay (Tox21).

SMILES strings stand for the structures. Inconclusive results are not listed. Entries that show only a call come without a potency. Activity calls are given as the source filed them. The call rests on the fitted dose curve; in most records, active means well fitted activation curve with a large enough effect in the repeat runs; inconclusive means weak or mixed curves; inactive means flat fitted curve, though single readings scatter.
Potency means the concentration at half of the fitted maximal effect.

A short description of this assay: A CellTox Green Cytotoxicity Assay to monitor cytotoxicity in HepG2 cells - 8 hour (AID 1224890). Further: nearly all actives have a fitted effect of over 45% in size. To be noted: CellTox Green fluorescence; series mostly up to 76.8 µM. From the text: National Center for Advancing Translational Sciences [NCATS]
NIH Chemical Genomics Center [NCGC]
U.S. Environmental Protection Agency [EPA]
National Institutes of Environmental Health Sciences [NIEHS]
National Toxicology Program [NTP]
Cell-based models are critical for drug discovery. Determining the natural cytotoxic effects resulting from test compounds is an essential research activity. A CellTox Green Cytotoxicity Assay to monitor cytotoxicity in real time of continues cell culture during 40 hours of the compound treatment was used to screen Tox21 10K library compounds in HepG2 cells. CellTox Green Cytotoxicity Assay is a nonlytic, homogeneous, biofluorescent method to measure cytotoxicity in cell culture after experimental manipulation. The assay system uses a proprietary asymmetric cyanine dye that is excluded from viable cells but preferentially stains the dead cell's DNA. […] Viable cells produce no appreciable increases in fluorescence. Therefore, the fluorescence signal produced by the binding interaction with dead cell DNA is proportional to cytotoxicity.
The mixture of HepG2 cell suspension and reagents were dispensed at 600cells/6 ul/well in 1536-well tissue culture treated black solid bottom plates using a Multidrop dispenser. After the assay plates were incubated at a 37 C/5% CO2 incubator for 5 hours, 23 nL of compounds dissolved in DMSO, positive and negative controls was transferred to the assay plate by a pintool work station. The plates were incubated at 37 C for 40 hours. The fluorescence intensity were measured at 0h, 8h, 16h, 24h, 32h and 40h time points using ViewLux plate reader during compound treatment.
On to `O=C1C=CC(=O)N1`, for which the Potency was 50.3 µM (active).

As to `COCCCC/C(=N\OCCN)c1ccc(C(F)(F)F)cc1`, the Potency result is “inactive”.

Turning to `CCOC(=O)c1nc(C(Cl)(Cl)Cl)n(-c2ccc(Cl)cc2Cl)n1`, the Potency result was “inactive”.

For `C=C(C)C(=O)OCC[N+](C)(C)C`, the Potency result is “inactive”.

Consider `N/C(=N\N=C\c1ccc(Cl)cc1)N/N=C/c1ccc(Cl)cc1`, for which the Potency is 21.3 µM (active).

As for `OCc1c[nH]c2ccccc12`, the Potency entry is “inactive”.

As to `Nc1ccc(N)c2ccccc12`, the Potency entry was “inactive”.

For the molecule `COc1ccc(CN2CCN(C(c3ccc(F)cc3)c3ccc(F)cc3)CC2)c(OC)c1OC`, the Potency entry was “inactive”.

Regarding `N=C1N=C(N)c2ccccc21`, the Potency entry was “inactive”.

For the molecule `CCc1cc(SCc2sc(-c3ccc(C(F)(F)F)cc3)nc2CN2CCN(c3ccc(OC)cc3)CC2)ccc1OCC(=O)O`, the Potency entry is “inactive”.

On to `Oc1ccc2cc(SSc3ccc4cc(O)ccc4c3)ccc2c1`, for which the Potency result was “inactive”.

In the case of `C/C=C1/C(=O)C[C@H]2[C@@H]3CCC4=CC(=O)CC[C@]4(C)[C@H]3CC[C@]12C`, the Potency entry is “inactive”.

In the case of `CCCCN(CCCC)c1ccc(C(=O)c2ccccc2C(=O)O)c(O)c1`, the Potency entry is “inactive”.

On to `ON=C1CCCC1`, for which the Potency result was “inactive”.

For the molecule `O=CC=C(c1ccccc1)c1ccccc1`, the Potency result was “inactive”.

Turning to `Oc1cccc2cc3cccc(O)c3c(O)c12`, the Potency result was “inactive”.

With `CCN(C(=O)N(CC)c1ccccc1)c1ccccc1`, the Potency entry was “inactive”.

For `CCCCc1oc2ccc(NS(C)(=O)=O)cc2c1C(=O)c1ccc(OCCCN(CCCC)CCCC)cc1`, the Potency was 23.9 µM (active).

Take `N#CSc1ccc(N)c([N+](=O)[O-])c1`: the Potency entry is “inactive”.

In the case of `CCOC(=O)O[C@]1(C(=O)OCCl)CC[C@H]2[C@@H]3CCC4=CC(=O)C=C[C@]4(C)[C@H]3[C@@H](O)C[C@@]21C`, the Potency entry was “inactive”.

For `Fc1ccc([C@@H]2CCNC[C@H]2COc2ccc3c(c2)OCO3)cc1`, the Potency result was “inactive”.

`O=C(O)c1c(Cl)cccc1Cl`: the Potency entry was “inactive”.

In the case of `Oc1ccc(Cl)cc1Sc1cc(Cl)ccc1O`, the Potency entry is “inactive”.

Turning to `O=C1c2c(O)ccc(Nc3ccc(CCO)cc3)c2C(=O)c2c([N+](=O)[O-])ccc(O)c21`, the Potency result was “inactive”.

In the case of `Cc1nc(-c2ccc3c(c2)CCN(CCC2CCC(NC(=O)/C=C/c4ccc(F)cc4)CC2)CC3)no1` (stereo not given), the Potency entry is “inactive”.

With `C[n+]1cc2c3c(ccc2c2ccc4cc5c(cc4c21)OCO5)OCO3`, the Potency is 0.737 µM (active).

With `CCC(CN)=C(c1ccccc1)c1ccccc1`, the Potency entry is “inactive”.

Take `OC1(c2ccc(Cl)c(C(F)(F)F)c2)CCN(CCCC(c2ccc(F)cc2)c2ccc(F)cc2)CC1`: the Potency was 19 µM (active).

For the molecule `CCC(Cl)C(Cl)C(Cl)CC(Cl)C(Cl)C(C)Cl` (stereo not given), the Potency entry was “inactive”.

`NNc1nc(-c2ccccc2)cs1`: the Potency entry is “inactive”.

For the molecule `N=C1C=CC(=C(c2ccc(N)cc2)c2ccc(N)cc2)C=C1`, the Potency result is “inactive”.

For `CN(C/C=C/C#CC(C)(C)C)Cc1cccc2ccccc12`, the Potency result is “inactive”.

Regarding `NC(=O)NS(=O)(=O)c1ccc(N)cc1`, the Potency result was “inactive”.

Regarding `O=[N+]([O-])c1cc(Cl)c(Cl)c(Cl)c1Cl`, the Potency entry was “inactive”.

Take `CCN(CC)CCCC(C)Nc1c2ccc(Cl)cc2nc2ccc(OC)cc12` (stereo not given): the Potency was 16.9 µM (active).

As for `OCCN1CCN(CC/C=C2/c3ccccc3Sc3ccc(C(F)(F)F)cc32)CC1`, the Potency is 23.9 µM (active).

Take `Cc1ccc(-n2nc(C(C)(C)C)cc2NC(=O)Nc2ccc(OCCN3CCOCC3)c3ccccc23)cc1`: the Potency result was “inactive”.

As to `Cc1c(C)c2c(c(C)c1OC(=O)CCC(=O)O)CC[C@@](C)(CCC[C@H](C)CCC[C@H](C)CCCC(C)C)O2`, the Potency entry was “inactive”.

In the case of `Nc1ccccc1O`, the Potency entry is “inactive”.

Take `CN(C)CCCOC1(Cc2ccccc2)CCCCCC1`: the Potency result was “inactive”.
